# Measurements taken from PubChem BioAssay AID686979 (National Center for Advancing Translational Sciences (NCATS), 2013).
# The whole screen tested about 420,000 compounds, of which about 50,000 (12%) were called active. Where a call stands in place of a potency, no number is given. Not shown: some 26% with an inconclusive outcome. The sample as a whole holds a higher share of actives than the screen did. Unmarked numbers belong to inactive results. Calls follow the shape of the dose curve; as a rule, active = well fitted inhibition curve with a large enough effect; inconclusive = small, poorly fitted or top-dose-only effect; inactive = flat fitted curve, though single readings scatter.
# Test: qHTS for Inhibitors of human tyrosyl-DNA phosphodiesterase 1 (TDP1): qHTS in cells in presence of CPT; also: nearly all actives have a fitted effect of over 55% in size
# Conditions: chicken DT40 Tdp1-/-;hTDP1 cells + 20 nM CPT, ATP luminescence, 48 h; series mostly up to 46.2 µM
# Summary of the method: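 Chicken DT40 Tdp1-/- cells complemented with human TDP1, 400 cells/well, exposed to compounds plus 20 nM camptothecin for at least 48 h at 37 C; viability read as ATP content by CellTiter-Glo luminescence.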
# Potency is read from the fitted curve at half-maximal effect.
SMILES,Potency,"activity change, negative = growth inhibition"
COc1cc2ccccc2cc1C(=O)Nc1nc(C)c(C(C)=O)s1,inactive,–
Cc1ccc(C)c(NC(=O)CCC(=O)NNC(=O)c2cccs2)c1,inactive,–
Cc1ccccc1Nc1c([N+](=O)[O-])ccc2nonc12,inactive,–
CCOc1ccc(OCC)c(Nc2nc3ccccc3n3nnnc23)c1,inactive,–
COc1cccc2sc(N(CCCN(C)C)C(=O)C(c3ccccc3)c3ccccc3)nc12,20.6 µM (active),–
CC(=O)c1ccccc1OCc1ccc(C(=O)c2ccccc2)cc1,16.4 µM (active),–
Cc1ccc(NC(=O)c2ccn(C(=O)Nc3ccccc3)n2)c(C)c1,inactive,–
CC[C@]12c3[nH]c4ccc(OC)cc4c3CCN1C(=O)C(CC(=O)NCc1ccco1)C[C@@H]2C(=O)N1CCN(C(=O)C2CC2)CC1 (stereo not given in full),inactive,–
O=C(CN1CCN(c2ccc(Cl)cc2)CC1)N1CCCC1,inactive,–
CCOc1ccc(-n2nc3ccc(NC(=O)c4ccc(OC)c(Cl)c4)cc3n2)cc1,inactive,–
Cc1ccccc1CNC(=O)Cn1c(C)c2cnn(-c3ccccc3)c(=O)c2c1C,inactive,–
COC(=O)C1(C)NC(c2ccccc2OC)C2C(=O)N(c3ccccc3)C(=O)C21 (stereo not given),inactive,–
C=CC[C@H](CC(=O)N(CCO)Cc1ccccc1)C(=O)N[C@@H](COC(=O)[C@@H](CC=C)Cc1ccc(F)cc1)Cc1ccccc1,23.1 µM (active),–
CCCN1C2CCCC1CC(NC(=O)NC13CC4CC(CC(C4)C1)C3)C2 (stereo not given),16.4 µM (active),–
CC12CCC(C(=O)N(NC(=O)c3ccccc3O)C1=O)C2(C)C (stereo not given),20.6 µM (active),–
Cc1ccc2c(Cl)c(C(=O)Nc3nn[nH]n3)sc2c1,inactive,–
[2H]C(CCOS(N)(=O)=O)c1ccccc1 (stereo not given),inactive,–
CCOC(=O)N1CCN(C(=S)Nc2ccc(C)cc2C)CC1,inactive,–
COc1ccc(NC(=O)CCNS(=O)(=O)c2ccc3c(c2)c(=O)n(C)c(=O)n3C)cc1OC,inactive,–
COc1ccc(C)cc1NC(=O)CSc1cccc[n+]1[O-],inactive,–
CSC1=NC2(C)CCCCC2C12C=CC(=O)C=C2 (stereo not given),inactive,–
Nc1ncnc2nnsc12,inactive,–
C=C1C(=O)[C@]23C[C@H]1CCC2[C@@]1(C)C(C[C@@H]3O)[C@](C)(C(=O)O)CC[C@@H]1O (stereo not given in full),1.84 µM (active),–
O=S(=O)(Nc1n[nH]c(C(F)(F)F)n1)c1ccccc1,inactive,–
Cc1ccc(OCCNC(=O)CN2C(=O)NC3(CCCC3)C2=O)cc1,inactive,–

SMILES,Potency,"activity change, negative = growth inhibition"
CCc1nc2ccc(C(=O)Nc3cc(-c4ccccc4)ccc3OC)cn2c1N(CC)CC(=O)N(C)C,14.6 µM (active),–
CCCCOc1ccc(C(=O)Nc2cccc(-c3nc4ccccc4o3)c2C)cc1,inactive,–
Cn1c(=O)c2c(nc(NCc3ccccc3)n2CC(N)=O)n(C)c1=O,inactive,–
O=C(CCc1ccc(S(=O)(=O)N2CCOCC2)cc1)OCC(=O)c1ccc(Br)cc1,inactive,–
CC(C)(C)OC(=O)NNc1c2ccccc2nc2ccccc12,16.4 µM (active),–
CO[C@H]1[C@H](NC(=O)C(C)C)c2ccccc2C12CCN(Cc1cnc(N(C)C)s1)CC2,–,1.26% [at 9.04 µM]
CS(=O)(=O)N(CC(=O)Nc1ccc(F)cc1)C1CCCCC1,inactive,–
COCCNc1ncnc2c1ncn2[C@H]1CN(CCN2CCOCC2)C[C@@H](CO)O1,inactive,–
COc1cc(/C=N/n2c(C)n[nH]c2=S)ccc1OCc1ccccc1,inactive,–
CC(=O)c1c(C)[nH]c(C(=O)OCC(=O)NCCC(C)C)c1C,inactive,–
Cc1ccc(C2Nc3cccc4cccc(c34)N2)cc1,2.59 µM (active),–
Cc1ccc(Cn2c(C)c3cnn(CC(=O)NCCN4CCOCC4)c(=O)c3c2C)cc1,inactive,–
CC(=O)c1cccc(NC(=O)Nc2ccc(C)cc2)c1,inactive,–
CCN(CC)C(=O)C1=C(C)N(Cc2ccc(F)cc2)C(=O)C(CC(=O)NCc2cccc3ccccc23)C1 (stereo not given),inactive,–
O=C1NC(c2ccccc2)Cc2ccncc21 (stereo not given),inactive,–
CCCCNC(=O)c1ccc(-n2c(=S)[nH]c3ccccc3c2=O)cc1,inactive,–
Cc1cnc(C(=O)N2CCCC(N3CCN(c4ccccc4F)CC3)C2)cn1 (stereo not given),inactive,–
CCc1ccccc1NS(=O)(=O)c1ccc2nc(-c3ccccc3)[nH]c2c1,20.6 µM (active),–
CC(=O)Nc1ccc(NC(=O)CSc2ncnc3c2cnn3Cc2ccccc2)cc1,inactive,–
Cc1noc(C)c1NC(=O)Nc1cccc2c1O[C@H](CN(C)S(=O)(=O)c1c(C)noc1C)[C@@H](C)CN([C@H](C)CO)C2=O,inactive,–
Cc1ccc(N2C(=O)C3C4C=CC(CC4)C3C2=O)cc1Br (stereo not given),inactive,–
CC(NC(=S)NC1CCCCC1)C(c1ccccc1)N1CCOCC1 (stereo not given),inactive,–
Cc1cccc(C)c1OCC(=O)NC(Cc1c[nH]c2ccccc12)C(=O)O (stereo not given),inactive,–
Cc1cc(C)nc(N/N=C/c2ccc([N+](=O)[O-])o2)n1,23.1 µM (active),–
COc1ccccc1OC(C)C(=O)Nc1ccc(S(=O)(=O)Nc2nccs2)cc1 (stereo not given),inactive,–

SMILES,Potency,"activity change, negative = growth inhibition"
Cc1cc(C)n2nc(C(=O)N3CCN(Cc4ccc5c(c4)OCO5)CC3)nc2n1,inactive,–
CN(C)CCCN(C(=O)c1ccc(S(=O)(=O)N2CCCCCC2)cc1)c1nc2ccc(Br)cc2s1,11.6 µM (active),–
Cc1ccc(S(=O)(=O)N(C)C)cc1NC(=O)c1ccc(-n2cncn2)c([N+](=O)[O-])c1,inactive,–
O=C(CSC1=Nc2ccccc2C2=NC(CC(=O)NCc3ccco3)C(=O)N12)NCc1ccco1 (stereo not given),inactive,–
Cc1ccc2sc(NNC(=O)c3ccc4c(c3)OCCO4)nc2c1C,inactive,–
CC1=C(c2ccc(F)cc2)S(=O)(=O)N=C1N1CCC(C(=O)NCCc2ccccc2C)CC1,inactive,–
Cc1cc(-c2ccc(C)c(S(=O)(=O)NC(C)Cc3ccco3)c2)on1 (stereo not given),inactive,–
Cc1ccc2nc(Nc3ccccc3O)nc(-c3ccccc3)c2c1,inactive,–
NC(c1csc(NC(=O)Nc2cccc(C(F)(F)F)c2)n1)C1CCCCC1 (stereo not given),20.6 µM (active),–
CCn1cc(/C=C(\NC(=O)c2cc(OC)c(OC)c(OC)c2)C(=O)N2CCN(C)CC2)c2ccccc21,inactive,–
CCN(CC)c1ccc(/C=N/NC(=O)CNC(=O)c2cccs2)cc1,inactive,–
O=C(Nc1cccc2ccccc12)N1CCN(Cc2ccc3c(c2)OCO3)CC1,inactive,–
CCOc1ccccc1NC(=O)C1=C(C)Nc2ncnn2C1c1ccc(NC(C)=O)cc1 (stereo not given),inactive,–
NC(=O)c1ccsc1NC(=O)COC(=O)COc1ccc(C=O)cc1,inactive,–
COc1ccc(OC)c(NC(=O)c2cccc(S(=O)(=O)N3CCN(C(C)=O)CC3)c2)c1,inactive,–
CCOC(=O)[C@]12CCCC=C1N(CCC1=CCCCC1)C(=O)[C@H](CC(=O)N1CCCCC1)C2,7.31 µM (active),–
S=C(NCc1ccco1)NCc1ccccc1Cl,inactive,–
COc1ccc(S(=O)(=O)N(CCCN2CCCC2=O)Cc2cc3c(C)ccc(C)c3[nH]c2=O)cc1,inactive,–
CC(C)C[C@H](CO)Nc1nc(N(C)c2cccc(Cl)c2)c2ncn(C(C)C)c2n1,16.4 µM (active),–
CSc1ncnc2c1ncn2CC(=O)C1CCC2C3CCC4=CC(=O)CCC4(C)C3CCC12C (stereo not given),5.8 µM (active),–
Cc1ncc([N+](=O)[O-])n1CCOC(=O)c1ccc(Br)cc1,inactive,–
CCn1ccnc1CNC(=O)CC1C(=O)NCCN1Cc1ccc(F)cc1Cl (stereo not given),inactive,–
COC(=O)[C@@H]1C[C@H]2CC[C@H](O)C[C@H]2N1Cc1ccc(N2CCN(C)CC2)cc1,inactive,–
O=C(COC(=O)Cc1ccc([N+](=O)[O-])cc1)NC1CCCCCC1,inactive,–
CCC1(c2ccccc2)NC(=O)N(CC(=O)c2ccc3c(c2)OCO3)C1=O (stereo not given),inactive,–

SMILES,Potency,"activity change, negative = growth inhibition"
CC(C)C[C@@H]1COc2cc(N3CCC[C@@H]3CO)ccc2S(=O)(=O)N1,inactive,–
CC(=O)Nc1cccc(C(=O)OCN2C(=O)c3ccccc3C2=O)c1,inactive,–
COc1ccc(OC)c(NC(=O)CSc2nc(-c3ccccc3)cc(=O)[nH]2)c1,inactive,–
Cc1cccc(CNC(=O)c2cnn(-c3nccc(-c4ccccc4F)n3)c2C2CC2)n1,–,-0.952% [at 9.04 µM]
CCc1cc(-c2n[nH]c(=S)n2CC(C)C)cs1,inactive,–
Cn1c(CC2Sc3ccccc3NC2=O)nnc1SCC(=O)c1ccc(Cl)cc1 (stereo not given),inactive,–
CCC(C)(C)n1nnnc1C(c1ccccc1OC)N1CCSCC1 (stereo not given),inactive,–
CCOc1ccc2c(c1)c(=O)c(S(=O)(=O)c1ccc(C)cc1)cn2CC,18.4 µM (active),–
CCCCC(CC)CNC(=O)C1CCN(S(=O)(=O)c2cccc3nsnc23)CC1 (stereo not given),inactive,–
O=C(Nc1ccccc1Cl)/C(Cl)=C(\Cl)S(=O)c1ccccc1 (stereo not given),0.164 µM (active),–
CC(=O)N1c2ccc(S(=O)(=O)N3CCC(C(=O)NC4CCCC(C)C4C)CC3)cc2CC1C (stereo not given),inactive,–
N=C1c2ccccc2-c2ccccc21,inactive,–
O=[N+]([O-])c1ccccc1/C=C/CN1CCC(O)CC1,inactive,–
COc1ccc(OC)c2[nH]c(=O)c(CCNC(=O)C(=O)c3c[nH]c4ccccc34)cc12,10.3 µM (active),–
CC(=O)Nc1ccc(NC(=O)COc2ncnc3ccccc23)cc1,inactive,–
NS(=O)(=O)c1ccc2nc(NC(=O)CS(=O)(=O)c3ccc(F)cc3)sc2c1,inactive,–
COc1ccccc1NC(=O)C(CC(=O)O)Cc1cc(C)cc(C)c1 (stereo not given),inactive,–
CCOC(=O)N1CCN(CC(=O)c2c(C)[nH]c3ccccc23)CC1,18.4 µM (active),–
N#Cc1cccc(OC(=O)c2ccc3c(=O)n4c(nc3c2)CCC4)c1,inactive,–
CCN(Cc1ccccc1)S(=O)(=O)c1cc(C(=O)O)ccc1OC,inactive,–
Cc1nc2nc(SCC(=O)NCc3ccco3)nn2c(C)c1Cc1ccccc1,inactive,–
O=C(NCc1cccs1)C1CCN(S(=O)(=O)c2ccc(Cl)cc2)CC1,inactive,–
COc1cccc(-c2ccc(SCC(=O)N3CCN(c4ccccc4)CC3)nn2)c1,16.4 µM (active),–
Cc1cccc(N2CCN(C3=C(c4ccccc4)C(=O)c4ccccc43)CC2)c1C,7.31 µM (active),–
c1ccc2cc(CCCc3cc4ccccc4cn3)ncc2c1,inactive,–
